FEN1 inh-1: human FEN1 inhibition | P39748 | Recombinant FEN1 flap cleavage, fluorescence, 15 min | Potency, µM (series often up to 114 µM), for inactives: top-dose activity change, negative = inhibition, usual class: inhibitors | 0.35% of 390,000 active | AID 588795; note: % is set by controls: 0 for no effect and ±100 for the full control effect; nearly all actives have a fitted effect of over 65% in size
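FEN1 at 10 nM preincubated with compounds 15 min at room temperature, then flap DNA substrate added at 50 nM final. Signal read at 0 and 15 min; concentration-response fitted with four-parameter Hill equation.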
POLK inh: blocks human DNA polymerase kappa activity; Q9UBT6; purified Pol kappa, fluorescent DNA synthesis assay, 10 min; Potency, µM (series often up to 107 µM), without a hit: at the top dose activity, negative = inhibition, actives largely listed as inhibitors; 0.53% of 400,000 active; AID 588579; note: % is set by controls: 0 for no effect and ±100 for the full control effect
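Fluorescent qHTS in 1536-well format: enzyme (10 nM) and compound sat 15 min at room temperature before 50 nM substrate (final) was added. Signal taken at 0 and 10 min; no-enzyme buffer wells were negative controls.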
POLB inh: DNA polymerase beta (human) inhibition; AID 485314; 1.3% of 340,000 active; P06746; Potency, µM (series often up to 114 µM), for inactives: top-dose activity change, negative = inhibition, most hits filed as inhibitors; Pol beta primer extension/strand displacement, fluorescence kinetic; note: % is set by controls: 0 for no effect and ±100 for the full control effect
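Curves were derived by four-parameter Hill fits of normalized qHTS data. The kinetic fluorescent primer-extension read was taken at 0 and 10 min after 50 nM substrate, following a 15 min room-temperature preincubation of 10 nM enzyme with compounds.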
WRN helicase inh-1: inhibitors of human WRN helicase. AID 651768. Potency, µM (titrated, usually from 114 µM), for inactives: top-dose activity change, negative = inhibition, actives largely listed as inhibitors. WRN helicase unwinding, fluorescent forked duplex, kinetic. Q14191. 0.46% of 360,000 active; note: % is set by controls: 0 for no effect and ±100 for the full control effect; nearly all actives have a fitted effect of over 55% in size
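Kinetic red-fluorescence monitoring (525/598 nm) tracks WRN helicase activity after 100 nM fluorophore-quencher forked duplex and 2 mM ATP are added to 20 nM enzyme pretreated 15 min at room temperature with compound.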
Pol iota inh: DNA polymerase iota (human) inhibition. 1% of 390,000 active. Potency, µM (top dose mostly 115 µM), for inactives: at the highest dose activity, negative = inhibition, hits mostly inhibitors. Pol iota fluorescent replication assay, 10 min. Q9UNA4
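Pol iota at 10 nM preincubated 15 min with compounds at room temperature; reaction started with fluorescent substrate, 50 nM final. Fluorescence read kinetically at 0 and 10 min; buffer-only wells as negative control.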
Pol eta inh: DNA polymerase eta (human) inhibition; 1.2% of 390,000 active; recombinant Pol eta, fluorescent DNA replication assay; Potency, µM (titrated, usually from 114 µM), for inactives: at the top dose activity change, negative = inhibition, hits mostly inhibitors; Q9Y253; note: % is set by controls: 0 for no effect and ±100 for the full control effect
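Pol eta at 10 nM preincubated with compounds 15 min at room temperature; reaction started with fluorescent substrate (50 nM final) and read kinetically at 0 and 10 min.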
FEN1 inh-2: FEN1 inhibition, cherry-pick retest | shares compounds with FEN1 inh-1 | FEN1 flap cleavage, TAMRA/BHQ2 fluorogenic DNA substrate | Potency, µM, actives largely listed as inhibitors | 79% of 880 active | AID 720498; note: nearly all actives have a fitted effect of over 60% in size
WRN helicase inh-2: WRN helicase inhibition, cherry-pick retest; 63% of 610 active; shares compounds with WRN helicase inh-1; Potency, µM (top dose mostly 57.1 µM), without a hit: at the top dose activity, negative = inhibition, usual class: inhibitors; AID 720497; WRN helicase DNA unwinding, fluorescence kinetic; note: nearly all actives have a fitted effect of over 65% in size
TO displacement: DNA binding via thiazole orange displacement. shares compounds with WRN helicase inh-1. thiazole orange DNA binding displacement, fluorescence. Potency, µM (doses to about 57.1 µM), without a hit: top-dose activity change, negative = inhibition, most hits filed as inhibitors. 10% of 610 active;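 note: drop in dye fluorescence marks compound binding to DNA; % is set by controls: 0 for no effect and ±100 for the full control effect; nearly all actives have a fitted effect of over 60% in size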
BLM helicase inh: counter-screen for WRN helicase inhibitors: human BLM helicase inhibition; shares compounds with WRN helicase inh-1; Recombinant BLM helicase DNA unwinding, red fluorescence; Potency, µM (doses to about 57.1 µM), for inactives: at the highest dose activity change, negative = inhibition, actives largely listed as inhibitors; 60% of 610 active; AID 720503; note: nearly all actives have a fitted effect of over 60% in size
* marks the source's active call; other numbers are inactive results; i = inactive; ? = inconclusive; / = not tested or not shown; [ ] = remark or other dose. A selection: hits, their analogues and other compounds. The true share with any hit is near 2.4%. Calls come from the whole dose curve; as a rule, active = well fitted curve in the direction sought with a large enough effect; inconclusive = small, poorly fitted or top-dose-only effect, or another doubt; inactive = no such curve, though single readings can be large; an effect the other way counts as inactive or inconclusive. Potency is the fitted concentration of half-maximal effect.

SMILES | FEN1 inh-1 | POLK inh | POLB inh | WRN helicase inh-1 | Pol iota inh | Pol eta inh | FEN1 inh-2 | others
COc1cc2nc(NCCCN3CCN(C)CC3)n3nc(-c4ccccc4)nc3c2cc1OC | 20µM* | ? | 25µM* | 12µM* | ? | ? | 12* | WRN helicase inh-2=12µM*;TO displacement=-29%;BLM helicase inh=-5%
COc1cccc(C(c2c(C)[nH]n(-c3ccccc3)c2=O)c2c(C)[nH]n(-c3ccccc3)c2=O)c1OC | -24% | -28% | -26% | ? | 1.3µM* | -6% | / | WRN helicase inh-2=-11%;TO displacement=-10%;BLM helicase inh=-11%
CNc1c(Br)cc(C(O)C2=CCc3ccccc32)cc1Br (stereo unspecified) | 6% | 6% | / | / | -17% | / | /
Cc1ccccc1N1CC(C(=O)Nc2ccc(S(=O)(=O)NCC3CCCO3)cc2)CC1=O (stereo unspecified) | 4% | -21% | 9% | -2% | 34% | -6% | /
O=c1c2c(-c3ccccc3)csc2nc2c3ccccc3c(NCCN3CCOCC3)nn12 | 40µM* | -21% | ? | 37% | -26% | -12% | 21*
CC(=O)OCC(NC(=O)C(COCc1ccccc1)NC(=O)OC(C)(C)C)C1OC(n2ccc(=O)[nH]c2=O)C(OC(C)=O)C1OC(C)=O (stereo unspecified) | 1% | -2% | / | / | -2% | / | /
c1nc(N2CCC(N3CCCC3)CC2)c2cc(-c3ccc4c(c3)OCO4)ccc2n1 | / | / | / | / | / | / | 34*
O=S(=O)(c1nccs1)N1CCN(c2nc(-c3cccs3)nc3ccccc23)CC1 | 4% | 8% | / | / | 18% | / | /
Cc1cnc(CNc2ncnc3ccc(-c4ccccc4C(F)(F)F)cc23)cn1 | / | -5%[60.1 µM] | / | / | / | / | /
O=c1c2ccccc2nc2sc(Nc3cccc(N4CCNCC4)c3)nn12 | / | / | / | / | / | / | 34* | WRN helicase inh-2=22µM*;TO displacement=-25%;BLM helicase inh=?
CC(=O)c1cccc(NC(=O)CN2C(=O)c3ccccc3C2=O)c1 | 0% | -15% | 18% | 8% | 63% | -16% | /
NS(=O)(=O)c1ccc(N=Nc2c(O)c(C(=O)O)cc3ccccc23)cc1 | ? | -9% | 35µM* | -9%[11.6 µM] | ? | 40µM* | ?
COCCn1c(CCC(=O)O)ccc1-c1cccs1 | 12% | -12% | 16% | -9% | -15% | 3% | /
COC(=O)[C@H](C)NS(=O)(=O)C1CC1 | 12% | 6% | / | / | 9% | / | /
CC(=C\C(=O)O)/C(=C/c1ccco1)C(=O)O | -16% | ? | ? | 2%[11.6 µM] | ? | ? | /
CN(Cc1cccs1)c1ncnc2ccc(-c3ccc4cnn(C)c4c3)cc12 | / | / | / | / | / | / | 34*
CC(=O)[C@@]1(O)Cc2c(O)c3c(c(O)c2[C@H](O[C@H]2C[C@H](N)[C@H](O)[C@H](C)O2)C1)C(=O)c1ccccc1C3=O | / | / | / | / | / | / | / | WRN helicase inh-2=24µM*;TO displacement=i;BLM helicase inh=24µM*
Cc1nc(CNS(=O)(=O)c2cccc(F)c2)cs1 | -2% | -5% | 34% | -2% | -29% | 5% | /

Screening results deposited in PubChem by National Center for Advancing Translational Sciences (NCATS).
